The whole screen tested about 69,000 compounds, of which about 8,600 (12%) showed an effect of 50% or more. The sample holds strong results, similar compounds and a random draw of the others, so the mix is not that of the screen.
Tested on: Plasmodium berghei
Test: Screen against P. berghei liver stage (PbLuc), transformed with Luciferase, at 10uM
Type: functional, HepG2
Conditions: tested at 10 uM

First: Cc1cccc(C(=O)N2CCCCC2c2[nH]ncc2S(C)(=O)=O)c1 (stereo not given)
Second: Cc1cccc(-c2noc(CN3CCCCC3Cn3cncn3)n2)c1 (stereo not given)
The INHIBITION of the first is lower: 4.08% for the first, 9.14% for the second.

Going from `O=S(=O)(NCc1ccc(S(=O)(=O)N2CCCC2)s1)c1cc(Cl)cc(Cl)c1` to `CCc1ccc(S(=O)(=O)NCC2CCN(c3cnccn3)CC2)s1`, the INHIBITION rises from 40.6% to 83%.

First: Cn1cc(NC(=O)N2CCCC2c2cccnc2)ccc1=O (stereo not given)
Second: Cc1cccc(NC(=O)[C@@H]2CCCN2CC(=O)Nc2ccccc2)n1
The INHIBITION of the first is lower: -72.2% for the first, 76.5% for the second.

First: CC(C)C1SCC(=O)Nc2c1cnn2-c1ccc(F)cc1 (stereo not given)
Second: CC(C)C1SCC(=O)Nc2c1cnn2-c1ccc(Cl)cc1 (stereo not given)
The INHIBITION of the first is lower: 8.99% for the first, 78% for the second.

First: COc1ccc(-n2ncc3c2NC(=O)CSC3C(C)C)cc1 (stereo not given)
Second: CC(C)CCn1c(=O)[nH]c2cn(-c3ccc(F)cc3)c(=O)n21
The INHIBITION of the first is higher: 5.51% for the first, -15% for the second.

Going from `CCn1cc2[nH]c(OC)c(CNC(=O)C3CCS(=O)(=O)CC3)cc-2c1=O` to `CN1CCC(C(=O)NCCC2CN(c3cnn(C)c(=O)c3)CCO2)CC1` (stereo not given), the INHIBITION rises from -21.8% to 23.6%.

Going from `O=C1O[C@@H]2CN(Cc3cc4ccccc4s3)C[C@@H]2N1Cc1ccccn1` to `O=C1O[C@@H]2CN(Cc3cc4ccccc4o3)C[C@@H]2N1Cc1ccccn1`, the INHIBITION rises from 36.5% to 55%.

First: Cc1ccc(CN2C[C@H]3OC(=O)N(Cc4ccccn4)[C@H]3C2)o1
Second: COCC1CC2(CCN(Cc3ccccn3)CC2)CN1c1ncccn1 (stereo not given)
The INHIBITION of the first is higher: 22.9% for the first, 8.67% for the second.

Compared with `Cc1ccc(-c2cnnc(N3CCCC3c3nonc3C)n2)o1` (stereo not given), `COc1cc2c(nn1)CCN(Cc1nnc(Cc3ccccc3)o1)C2` is higher in INHIBITION: 5.67% for the first, 88.5% for the second.

Going from `CN1C(=O)CCc2cc(NC(=O)C3CC(=O)N(CC4CC4)C3)ccc21` (stereo not given) to `Cc1cccc(NC(=O)[C@@H]2CCCN2CC(=O)N2CCCCCC2)n1`, the INHIBITION rises from -5.57% to -3.83%.

First: Cc1cccc(NC(=O)[C@@H]2CCCN2Cc2ccccc2C#N)n1
Second: c1ccc(Cc2nc(CN3CCCC3Cn3cncn3)cs2)cc1 (stereo not given)
The INHIBITION of the first is lower: 0.342% for the first, 23.5% for the second.

Going from `CC(C)(C)Oc1ccc(NCC(=O)NCc2ccco2)cc1` to `CCc1cc(=O)n(CCNC(=O)Nc2ccc(OC(F)(F)F)cc2)cn1`, the INHIBITION rises from 16.1% to 28%.

First: OC(CN1CCN(Cc2nc(C3CC3)no2)CC1)c1ccccc1 (stereo not given)
Second: COc1cc2c(nn1)CCN(Cc1nc(Cc3ccccc3)no1)C2
The INHIBITION of the first is higher: -45.9% for the first, -112% for the second.

First: CCCN(CCC)c1ncc(S(=O)(=O)c2ccccc2)c(N)n1
Second: CCCN(CCC)c1ncc(S(=O)(=O)c2cccc(C)c2)c(N)n1
The INHIBITION of the first is higher: 52.4% for the first, 6.29% for the second.

Compared with `CCCN(CCC)c1ncc(S(=O)(=O)c2ccc(C)cc2)c(N)n1`, `CCN(CC)CCCNc1nc(C)nc2c1CCN(C)C2` is lower in INHIBITION: 20.4% for the first, 5.185% for the second.

First: CN(Cc1ccccc1OC(F)(F)F)C(=O)C1CCCN(C(N)=O)C1 (stereo not given)
Second: CN(Cc1ccccc1OC(F)(F)F)C(=O)C1CC1
The INHIBITION of the first is lower: -116% for the first, 82.7% for the second.

Going from `COc1ccnc(N(C)Cc2ccccc2OC(F)(F)F)n1` to `O=C(CCn1c(C(F)(F)F)cc2cccnc21)NC1CCCC1`, the INHIBITION falls from 15.2% to 8.72%.

First: O=C1OCCCN1Cc1nc(-c2ccc(N3CCCCC3)cc2)no1
Second: O=C1NCCCN1Cc1nc(-c2ccc(N3CCCCC3)cc2)no1
The INHIBITION of the first is higher: 55.5% for the first, 26.4% for the second.

Going from `O=C1OCCCN1Cc1nc(-c2ccncc2)no1` to `CC(C)Cc1nc(CN2CCOC(Cn3cncn3)C2)no1` (stereo not given), the INHIBITION falls from 36.5% to 15.3%.

Compared with `Cc1ccc2[nH]c(=O)cc(C(=O)N[C@@H]3C[C@@H](CO)N(C)C3)c2c1`, `Cc1ccc(NCC2(O)CCNCC2)cc1C` is lower in INHIBITION: 46.7% for the first, 23.1% for the second.

First: O=C(CSC1=NS(=O)(=O)c2cc(F)ccc2N1)Nc1ccc(Cl)c(Cl)c1
Second: O=C(CSC1=NS(=O)(=O)c2cc(F)ccc2N1)Nc1cccc(Cl)c1
The INHIBITION of the first is higher: 57.3% for the first, 16.6% for the second.

Compared with `O=C(CSC1=NS(=O)(=O)c2cc(F)ccc2N1)Nc1ccc(Cl)cc1`, `OC1(CNc2ccc(F)cc2)CCNCC1` is higher in INHIBITION: 3.52% for the first, 6.29% for the second.

Compared with `COc1cc2c(nn1)CCN(Cc1ncc(C(C)(C)C)o1)C2`, `Cc1nc2c(c(NCCCN3CCOCC3)n1)CCN(C)C2` is higher in INHIBITION: 18.9% for the first, 59.7% for the second.

Compared with `O=C(C1CCCO1)N1CCCn2c(nnc2Cn2ccnc2)C1` (stereo not given), `O=S(=O)(NCC1CCN(c2cnccn2)CC1)c1cccs1` is higher in INHIBITION: -12.4% for the first, 25.1% for the second.

Compared with `CC(C)n1cc(S(=O)(=O)N2CCCCCC2)cn1`, `CCS(=O)(=O)NCC1CCN(c2cnccn2)CC1` is higher in INHIBITION: 33.3% for the first, 40% for the second.

Compared with `c1ccc(CCc2n[nH]c(C3CCC3)n2)cc1`, `Cc1nccc(N2CCCC2CCNS(C)(=O)=O)n1` (stereo not given) is higher in INHIBITION: -31.9% for the first, 10.9% for the second.

Going from `COc1ccc(NCC2(O)CCNCC2)cc1OC` to `CC(=O)NCc1nn(C)c2c1CN(Cc1ccsc1)C2`, the INHIBITION rises from 62.7% to 69.7%.

With `Cc1nc2c(c(NCCN3CCOCC3)n1)CCN(C)C2` the INHIBITION was 7.55%.

From ChEMBL document CHEMBL4513216, “Probing the Open Global Health Chemical Diversity Library for Multistage-Active Starting Points for Next-Generation Antimalarials” (ACS Infect Dis, 2020)
